# Hits are enriched below; roughly 1.5% of the tested compounds scored in any of these assays.
# Bcl-xL primary: Bcl-xL (human) inhibition; Q07817; GST-Bcl-xL / FITC-Bim BH3 peptide fluorescence polarization; inhibition, % at 10.9 µM; 320,000 compounds, 0.7% hits;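 active means inhibition above the mean of all tested compounds plus 3 SD, cutoff set per campaign, cut at about 30% in these data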;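 further: 0% = DMSO wells and 100% = unlabeled Bim-BH3 peptide competitor; inhibitors lower millipolarization by displacing the labeled peptide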
# MEX-5 binding: C. elegans MEX-5 TCR-2 RNA binding activity. Q9XUB2. MEX-5/FITC-TCR2 RNA binding, fluorescence polarization; stronger effect = lower value. activity score (negative = inhibition of binding), % at 10 µM. 300,000 compounds, 0.38% hits. AID 1832;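 active means inhibition past about -25% in most replicates, and total fluorescence under double the plate's negative control median, limit read from the data; inconclusive means replicates evenly split on the limit, or fluorescence at least double controls; inactive means too little inhibition in most replicates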;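 further: 0% = DMSO and -100% = 5 µM competing unlabeled TCR2 RNA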
# E coli Lon inh: inhibitors of E. coli Lon protease; purified E. coli Lon protease, fluorescence polarization; AID 602123; inhibition, % at 7.94 µM; 360,000 compounds, 0.42% hits; in the data active means inhibition above about 13%, passing the limit was not always enough;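 further: 0% = enzyme with probe and DMSO and 100% = no enzyme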
# Target sequence (P0A9M0 whole entry, looked up): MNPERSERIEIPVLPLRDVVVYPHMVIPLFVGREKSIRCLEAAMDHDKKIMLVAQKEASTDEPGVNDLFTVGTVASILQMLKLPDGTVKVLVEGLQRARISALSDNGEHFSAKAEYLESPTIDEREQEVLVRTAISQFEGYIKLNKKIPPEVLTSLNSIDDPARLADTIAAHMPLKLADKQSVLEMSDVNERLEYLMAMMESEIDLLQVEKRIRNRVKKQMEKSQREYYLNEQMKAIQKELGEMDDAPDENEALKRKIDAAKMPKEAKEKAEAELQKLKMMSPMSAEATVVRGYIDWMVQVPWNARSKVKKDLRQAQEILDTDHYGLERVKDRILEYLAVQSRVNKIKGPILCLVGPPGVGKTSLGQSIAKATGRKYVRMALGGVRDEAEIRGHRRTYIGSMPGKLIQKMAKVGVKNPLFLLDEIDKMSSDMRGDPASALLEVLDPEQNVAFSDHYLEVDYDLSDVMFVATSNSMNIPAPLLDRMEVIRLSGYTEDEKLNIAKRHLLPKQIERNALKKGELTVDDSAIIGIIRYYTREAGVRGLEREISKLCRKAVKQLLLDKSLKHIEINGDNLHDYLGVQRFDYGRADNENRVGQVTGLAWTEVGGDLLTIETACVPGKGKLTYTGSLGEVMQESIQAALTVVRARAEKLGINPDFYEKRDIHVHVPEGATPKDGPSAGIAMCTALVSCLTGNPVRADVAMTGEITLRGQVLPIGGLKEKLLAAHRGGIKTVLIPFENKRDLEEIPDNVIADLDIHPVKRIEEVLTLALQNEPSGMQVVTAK
# EBV gp42 inh: inhibitors of Epstein-Barr virus glycoprotein 42; Q1HVG2; Fluorescence polarization binding assay, mP read-out; inhibition, % (tested at 21.74 µM); 220,000 compounds, 0.42% hits; in the data active means inhibition above about 50%
# MCL1 BIM primary: disrupts human MCL1 binding to BIM-BH3 peptide | Q07820 | GST-MCL1 / FITC-Bim-BH3 fluorescence polarization | inhibition, % at 10.9 µM | 320,000 compounds, 0.68% hits;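 active means inhibition above the mean inhibition of all tested compounds plus 3 SD, set per campaign, cut at about 40% in these data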;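 further: 0% = DMSO wells and 100% = unlabeled Bim-BH3 peptide control; higher means more loss of mP so more displacement of Bim peptide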
# GLD-1 RNA inh: GLD-1-TGE RNA interaction inhibition (C. elegans); inhibition, % at 5.96 µM; AID 2280; Q17339; 320,000 compounds, 0.44% hits; purified GLD-1 + fluorescein TGE RNA, fluorescence polarization;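 active means percent inhibition above a per-plate cutoff, the plate mean of test compounds plus 3 SD, cut at about 30% in these data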;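 further: 0% = DMSO wells with GLD-1 and probe and 100% = wells lacking GLD-1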
# Bcl-xL conf: Bcl-xL (human) inhibition, MCL1 counter-screen confirmation | shares compounds with MCL1 BIM primary | GST-Bcl-xL / FITC-Bim BH3 peptide FP binding | inhibition, % at 10.9 µM | 1,700 compounds, 54% hits;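 active means inhibition above a cutoff equal to the mean inhibition of all tested compounds plus 3 SD, cut at about 30% in these data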;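 further: 0% = DMSO wells and 100% = unlabeled Bim BH3 control peptide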
# MCL1 inh confirm: confirmation of human MCL1 and BIM-BH3 interaction inhibitors; shares compounds with MCL1 BIM primary; GST-MCL1 / FITC-Bim-BH3 fluorescence polarization; inhibition, % at 10.9 µM; 1,700 compounds, 61% hits;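 active means inhibition above the average of all tested compounds plus 3 SD, cut at about 40% in these data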;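 further: 0% = DMSO wells and 100% = unlabeled Bim-BH3 control peptide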
# GLD1 RNA confirm: confirmation of C. elegans GLD-1 TGE RNA binding inhibitors | shares compounds with GLD-1 RNA inh | GLD-1/FL-TGE RNA fluorescence polarization, biochemical | inhibition, % at 5.96 µM | 550 compounds, 10% hits;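 active means average inhibition across triplicates above the hit cutoff set in the primary screen, cut at about 32% in these data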;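 further: 0% = GLD-1 with RNA probe and DMSO and 100% = wells lacking GLD-1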
# E coli Lon conf: E. coli Lon inhibition confirmation. inhibition, % at 7.94 µM. AID 602230. purified E. coli Lon, fluorescence polarization. shares compounds with E coli Lon inh. 1,400 compounds, 31% hits; in the data active means inhibition above about 16%;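 further: 0% = enzyme with probe and DMSO and 100% = no enzyme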
# Starred values were filed as active, the others as inactive; ? = inconclusive; / = no result shown; + = active, no number.
SMILES,Bcl-xL primary,MEX-5 binding,E coli Lon inh,EBV gp42 inh,MCL1 BIM primary,GLD-1 RNA inh,Bcl-xL conf,MCL1 inh confirm,E coli Lon conf,others
COc1ccc(-c2cc(=O)c3c(O)cc(O)cc3o2)cc1,0,/,-4,/,4,3,/,/,/,
O=CNCc1nc2ccccc2n1CCc1ccccc1,2,0,-6,/,8,4,/,/,/,
Cc1ccc(S(=O)(=O)NC(=O)COc2ccc(Cl)cc2Cl)cc1,2,1,-1,/,-4,0,/,/,/,
Cc1cccc(C)c1NC(=O)C(C)N1CCCC1 (configuration not stated),4,1,-3,/,0,8,/,/,/,
CCOc1ccc(C2C=C(c3ccc(C)cc3)Nc3nnnn32)cc1 (configuration not stated),59*,1,24*,-15,50*,33*,39*,57*,-2,
CC(=O)c1c(C)oc2c1C(=O)c1ccccc1C2=O,3,-1,-4,-5,-4,11,/,/,/,
COCCN1CN(S(=O)(=O)c2ccccc2)c2nc3ccccc3nc21,62*,2,26*,20,55*,59*,31*,43*,-22,GLD1 RNA confirm=13
COc1cc(C2C(C#N)=C(N)OC3=C2C(=O)CC(C)(C)C3)c([N+](=O)[O-])cc1OC (configuration not stated),+,-54*,34*,86*,+,154*,64*,82*,19*,
Cc1noc(/C=C/N(C)C)c1S(=O)(=O)N1CCCC(C(=O)NC2CCCCC2)C1 (configuration not stated),-13,4,-30,-13,-15,-13,/,/,/,
CCc1cc(C(=O)Nc2ccc(OC)nc2)sc1C,111*,-58*,50*,/,118*,85*,108*,130*,5,
Cc1ccc(S(=O)(=O)NCC(C)n2nc(C)nc2C)cc1 (configuration not stated),3,1,12,/,-2,3,/,/,/,
COc1ccc(NC(=O)C2CCCN2C(=O)Nc2ccc(OC)cc2)cc1 (configuration not stated),/,1,-6,/,/,/,/,/,/,
COc1[nH]c(/N=C/c2ccccc2)c(C#N)c1C#N,160*,-59*,149*,39,194*,159*,50*,40*,8,
CCCCC1OC23CCCCC2C(C#N)(C(=N)O3)C1(C#N)C#N (configuration not stated),78*,1,25*,-33,78*,54*,14,27,0,GLD1 RNA confirm=-6
C#CCN1c2ccccc2Sc2cccnc21,+,-11,165*,/,+,93*,27,39,21*,
O=C1C2C3C=CC(C3)C2C(=O)N1c1ccccc1 (configuration not stated),3,1,2,2,0,-2,/,/,/,
CC(=O)N/N=C/c1cc(C(C)(C)C)cc(/C=N/NC(C)=O)c1O,94*,2,41*,67*,89*,156*,86*,115*,75*,
Cc1ccc[n+](-c2nc([O-])sc2C=O)c1,173*,/,92*,142*,+,156*,169*,+,148*,
COc1ccc2c3c(cccc13)C(=O)N(O)C2=O,69*,-1,38*,75*,69*,28,67*,77*,87*,
CSCCNC(=O)C1(C)CCN1C(=O)c1sccc1C (configuration not stated),/,/,-3,/,/,/,/,/,/,
CCCCCN(C(=O)CCC(=O)OC(C)C(=O)Nc1cccc(C#N)c1)c1c(N)n(CCCC)c(=O)[nH]c1=O (configuration not stated),0,-1,-2,/,-6,7,/,/,/,
O=C(N/N=C/c1sc(=O)[nH]c1-[n+]1ccc2ccccc2c1)c1ccccc1[O-],156*,-14,134*,/,178*,165*,31*,32,48*,
CCc1c(C)nc(SCC(N)=O)c(C#N)c1C,2,1,-1,-32,4,0,/,/,/,
O=C(O)C1Sc2[nH]c(=O)sc2C2c3cc(Cl)ccc3OC(=O)C12 (configuration not stated),15,-8,-10,-4,13,10,/,/,/,
O=C1c2cccc3c(O)ccc(c23)C(=O)N1Cc1ccccc1,+,?,+,187*,+,+,+,+,+,
SMILES,Bcl-xL primary,MEX-5 binding,E coli Lon inh,EBV gp42 inh,MCL1 BIM primary,GLD-1 RNA inh,Bcl-xL conf,MCL1 inh confirm,E coli Lon conf,others
Cc1ccc(NC(=O)C(C)N2CCN(C)CC2)cc1S(=O)(=O)N1CCOCC1 (configuration not stated),3,/,1,/,-5,1,/,/,/,
O=C1C2C3C=CC(C4CC34)C2C(=O)N1/N=C/c1ccc(-c2ccc(F)cc2[N+](=O)[O-])o1 (configuration not stated),74*,-6,19*,-9,84*,55*,20,30,71*,GLD1 RNA confirm=-8
COc1ccc(Nc2nnc(-c3ccc(C(N)=O)cc3)c3ccccc23)cc1,9,0,9,/,9,-4,/,/,/,
C=CCN1C=C2C(=O)C(C)(OC(=O)c3ccc(OC)cc3)C(=O)C(c3ccco3)=C2C=C1CCCC (configuration not stated),67*,-5,41*,8,71*,54*,41*,62*,9,
Cc1ccc(F)cc1NC(=O)COC(=O)COc1ccc(C#N)cc1,2,0,-3,/,4,1,/,/,/,
Clc1ccccc1C1=CC(c2ccco2)n2ncnc2N1 (configuration not stated),49*,-9,31*,13,50*,21,34*,44*,-4,
Cc1ccccc1N1C(=O)c2cccc3c(N(C)CCO)ccc(c23)C1=O,181*,?,124*,126*,+,167*,121*,157*,84*,
COC(=O)c1c(=O)n(O)c2ccc(OC)cc2[n+]1[O-],169*,-30*,142*,98*,198*,146*,138*,178*,88*,
O=c1[nH]nc(CNc2ccc(C(F)(F)F)cc2)c2ccccc12,5,0,1,9,9,2,/,/,/,
Cc1ccc2c(CN3CCN(Cc4ccccc4)CC3)cc(=O)oc2c1,-2,3,-1,/,-9,3,/,/,/,

# Screens (PubChem)
